# Data as given in PubChem BioAssay AID1878 (Sanford-Burnham Center for Chemical Genomics, 2009).
# In all, about 1,000 compounds went through this assay and about 200 (20%) were called active. Rule as the data show it: active = inhibition above about 55%; inactive = the rest. Not all results are given here. Measured potencies and affinities stand elsewhere.
# Target: Dual specificity protein phosphatase 3 (Homo sapiens) (UniProt P51452)
# Experiment: VHR1 phosphatase inhibitors, biochemical (AID 1878)
# Details: recombinant VHR phosphatase, fluorogenic substrate; at 13.3 µM; stronger effect = higher value
# Dual specificity protein phosphatase 3 (Homo sapiens), sequence (P51452 whole entry, looked up): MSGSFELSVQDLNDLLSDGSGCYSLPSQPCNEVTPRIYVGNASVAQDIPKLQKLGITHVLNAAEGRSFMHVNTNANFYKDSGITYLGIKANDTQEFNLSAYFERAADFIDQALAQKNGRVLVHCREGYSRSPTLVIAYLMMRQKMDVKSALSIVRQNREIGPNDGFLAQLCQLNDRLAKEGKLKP
row,SMILES,inhibition
1,COc1ccc(NC2CCCN(C(=O)c3oc(C)cc3C)C2)cc1OC (configuration not stated),1.1% (inactive)
2,O=C(O)CCCNc1cc(N2CCC3(CC2)OCCO3)c2noc3c2c1C(=O)c1ccccc1-3,12.8% (inactive)
3,Nc1cc(=O)[nH]c(SCC(=O)Nc2ccc(Oc3ccccc3)cc2)n1,-5% (inactive)
4,COc1cc(OC)nc(Oc2cc(C=O)ccc2OC)n1,19.7% (inactive)
5,CC(C)(C)C(=O)NN=C1CCC(c2ccccc2)CC1 (configuration not stated),-3.9% (inactive)
6,CCOc1ccc(N(C)C(=O)CCc2nnc3ccc(N4CCOCC4)nn23)cc1,-3.3% (inactive)
7,CC(C)N(C)Cc1nnnn1CC(=O)N(C)Cc1ccc(F)cc1,0.7% (inactive)
8,COc1ccccc1C(=O)NNC(=O)CCN1C(=O)/C(=C\c2ccccc2)SC1=S,38.1% (inactive)
9,C[C@]12CCC3=C4CCC(=O)C=C4CC[C@H]3C1CC[C@@H]2O (some centres not stated),14.2% (inactive)
10,CCN(CC)CCNC(=O)Cn1cnc2sc(C)c(S(=O)(=O)N3CC(C)CC(C)C3)c2c1=O (configuration not stated),-8.4% (inactive)
11,c1ccc(-c2cc(-c3ccccc3)[n+](-c3ccccc3)c(-c3ccccc3)c2)cc1,-14.8% (inactive)
12,Cc1ccc(/C=C2/Sc3ccc(C(=O)NCc4ccccn4)cc3NC2=O)cc1,93.9% (active)
13,CC1=C(C(=O)OC(C)C)C(c2ccccc2)NC(=O)N1C (configuration not stated),6.5% (inactive)
14,CC1CCN(CCCNC(=O)C2CC(=O)N(CCc3ccccc3)C2)CC1 (configuration not stated),-14.3% (inactive)
15,CCOc1cc(/C=C(\C#N)C(=O)Nc2cccc(C(=O)O)c2)ccc1OCc1ccccc1Cl,94.8% (active)
16,O=C(c1ccc(CS(=O)c2ccccc2Cl)o1)N1CCN(c2ccccc2)CC1 (configuration not stated),2.8% (inactive)
17,CCOc1ccccc1NC(=O)c1nnn(CC(=O)Nc2ccc3c(c2)OCO3)c1N,-0.3% (inactive)
18,CC(NC(=O)C(=O)N1CCCCC1)C(c1cccs1)N1CCN(C)CC1 (configuration not stated),-4.5% (inactive)
19,CS(=O)(=O)NN1C(=O)c2ccccc2NC1c1ccccc1F (configuration not stated),-7.9% (inactive)
20,CCN(Cc1ccc(NC(C)=O)cc1)CC1CCCN(CCc2cccc(F)c2)C1 (configuration not stated),6.3% (inactive)
21,COc1cccc(-c2ocnc2C(=O)Nc2ccc(N3CCOCC3)cc2N2CCOCC2)c1,-5.2% (inactive)
22,Cc1cc(C)c(S(=O)(=O)c2cccc(Br)c2C)c(=O)[nH]1,9.5% (inactive)
23,COc1ccc(Cl)cc1NCCC(O)c1ccc(F)cc1 (configuration not stated),-9.5% (inactive)
24,O=P(Cc1ccccc1)(c1ccccc1)c1ccccc1,6.2% (inactive)

row,SMILES,inhibition
1,O=C(CN1CCCCC1)N/N=C/c1cccc(Cl)c1,-9.7% (inactive)
2,CC(O)CNc1nc2c(c(=O)n(Cc3ccc(Cl)cc3)c(=O)n2C)n1C (configuration not stated),27.1% (inactive)
3,Clc1ccc2ccc3cccnc3c2n1,-16.7% (inactive)
4,COc1ccc(C(=O)NCc2ccc(N3CCN(C)CC3)cc2)cc1,21.1% (inactive)
5,Cn1nc([N+](=O)[O-])c2c(-c3nc4ccccc4s3)c(N)n(C3CCCCC3)c2c1=O,97.9% (active)
6,COc1ccc(C(CC(=O)Nc2ccccn2)N2Cc3ccccc3C2=O)cc1 (configuration not stated),2.3% (inactive)
7,Cc1cc(C)cc(NCc2cc(=O)oc3cc(C)c(O)cc23)c1,8.5% (inactive)
8,COc1cccc(CC(NC(C)=O)C(=O)NC2CCN(C(=O)c3ccc(Cl)cc3)CC2)c1 (configuration not stated),0.6% (inactive)
9,COc1cccc(-c2nc(CS(=O)(=O)CC(=O)NCCCN3CC(C)CC(C)C3)c(C)o2)c1 (configuration not stated),-0.7% (inactive)
10,CCOC(=O)c1c(C)n(CCOc2ccccc2)c2ccc(O)cc12,14.4% (inactive)
11,CC(=O)c1ccc(NC(=O)c2ccc3nc(-c4ccco4)c(-c4ccco4)nc3c2)cc1,92.7% (active)
12,O=C(CSc1nnc(-c2ccccc2)o1)c1ccc2c(c1)OCCO2,-8.7% (inactive)
13,O=C(NN1C(=O)C2C(C1=O)C1C=CC2C12CC2)c1ccccc1 (configuration not stated),3.2% (inactive)
14,O=[N+]([O-])c1cccc2c([As](=O)(O)O)cccc12,0.9% (inactive)
15,CN(C)C1(CNCC(O)c2ccccc2)CCCCC1 (configuration not stated),6.5% (inactive)
16,CC(=O)Nc1nc(C)c(-c2nc3ccc([N+](=O)[O-])cc3[nH]2)s1,1% (inactive)
17,O=C1CN(c2ccc(F)cc2)C(=S)N1c1ccccc1,4.8% (inactive)
18,COC(=O)c1ccccc1NC(=O)CCS(=O)(=O)c1ccc(Br)cc1,89.7% (active)
19,CCOC(=O)C1=C(N)Oc2ccc3ccccc3c2C1c1cccc(O)c1 (configuration not stated),-5.7% (inactive)
20,COC(=O)C1=NN(C(=O)c2ccccc2)C(O)(c2ccc([N+](=O)[O-])cc2)C1 (configuration not stated),-7.4% (inactive)
21,CCN(CC)CCC(=O)N1c2ccccc2CCc2ccc(NC(=O)OC(C)C)cc21,3.9% (inactive)
22,C=CCc1cc(Cl)ccc1OCCOCCNC(C)(C)C,-15% (inactive)
23,COc1ccc(Cn2c(-c3ccc(C)cc3)nc3c(c(=O)c4ccccc4n3C)c2=O)cc1,85.9% (active)
